Measured values: PubChem BioAssay AID1159580 (chemical genetic matrix, 2015)
Screen size: about 5,500 compounds; about 2,000 (36%) were called active. Another 18% or so got no clear call; they are omitted. Cut-off read from the data, not from the text of the source: active = normalized growth mostly below about 0.91 (no sharp cut-off); inconclusive = no clear call, values can overlap the other calls; inactive = mostly above about 0.92. This is one part of the list.

Assay: chemical genetic growth profiling, strain panel (AID 1159580);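 note: tested at 20 µM; growth read once vehicle control cultures reached saturation at 30 °C; 1 = growth at the plate median or of vehicle wells; lower values mean less growth of the strain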
Conditions: growth OD

Measured: normalized growth

COc1cc(NS(=O)(=O)c2ccc(N)cc2)ncn1
inactive: S. cerevisiae deletion strains, locus YJR075W, strain HOC1, stronger effect = lower value 0.984 | S. cerevisiae deletion strains, locus YKL009W, strain mrt4, stronger effect = lower value 0.982 | S. cerevisiae deletion strains, locus YKL068W, stronger effect = lower value 0.986 | S. cerevisiae deletion strains, locus YKL085W, strain MDH1 (second series), stronger effect = lower value 0.991 | S. cerevisiae deletion strains, locus YKL085W, strain MDH1, stronger effect = lower value 0.991 | S. cerevisiae deletion strains, locus YKL160W, strain elf1, stronger effect = lower value 0.98 | S. cerevisiae deletion strains, locus YKL190W, strain CNB1, stronger effect = lower value 0.978 | S. cerevisiae deletion strains, locus YKR001C, strain vps1, stronger effect = lower value 0.986 | S. cerevisiae deletion strains, locus YKR026C, strain gcn3, stronger effect = lower value 0.968 | S. cerevisiae deletion strains, locus YKR091W, strain srl3, stronger effect = lower value 0.99 | S. cerevisiae deletion strains, locus YLL001W, strain dnm1, stronger effect = lower value 0.974 | S. cerevisiae deletion strains, locus YLL026W, stronger effect = lower value 0.985 | S. cerevisiae deletion strains, locus YLL041C, strain sdh2, stronger effect = lower value 0.982 | S. cerevisiae deletion strains, locus YLR027C, strain aat2, stronger effect = lower value 0.988 | S. cerevisiae deletion strains, locus YLR039C, strain RIC1, stronger effect = lower value 1.02 | S. cerevisiae deletion strains, locus YLR058C, strain SHM2, stronger effect = lower value 0.972 | S. cerevisiae deletion strains, locus YLR102C, strain apc9, stronger effect = lower value 0.986 | S. cerevisiae deletion strains, locus YLR113W, strain HOG1, stronger effect = lower value 0.949 | S. cerevisiae deletion strains, locus YLR221C, strain rsa3, stronger effect = lower value 0.985 | S. cerevisiae deletion strains, locus YLR258W, strain gsy2, stronger effect = lower value 0.979 | S. cerevisiae deletion strains, locus YLR262C, strain YPT6 (second series), stronger effect = lower value 0.985 | S. cerevisiae deletion strains, locus YLR262C, strain YPT6, stronger effect = lower value 1.02 | S. cerevisiae deletion strains, locus YLR268W, strain sec22, stronger effect = lower value 0.948 | S. cerevisiae deletion strains, locus YLR320W, strain mms22, stronger effect = lower value 0.979 | S. cerevisiae deletion strains, locus YLR330W, strain CHS5, stronger effect = lower value 0.998 | S. cerevisiae deletion strains, locus YLR342W, strain FKS1 (second series), stronger effect = lower value 1.04 | S. cerevisiae deletion strains, locus YLR342W, strain FKS1, stronger effect = lower value 1.02 | S. cerevisiae deletion strains, locus YLR357W, strain rsc2, stronger effect = lower value 0.93 | S. cerevisiae deletion strains, locus YLR370C, strain arc18, stronger effect = lower value 0.979 | S. cerevisiae deletion strains, locus YLR371W, strain rom2, stronger effect = lower value 0.992 | S. cerevisiae deletion strains, locus YLR384C, strain iki3, stronger effect = lower value 0.974 | S. cerevisiae deletion strains, locus YLR418C, strain cdc73, stronger effect = lower value 0.983 | S. cerevisiae deletion strains, locus YML016C, strain PPZ1, stronger effect = lower value 0.992 | S. cerevisiae deletion strains, locus YML032C, strain rad52, stronger effect = lower value 0.991 | S. cerevisiae deletion strains, locus YML120C, strain ndi1, stronger effect = lower value 1.01 | S. cerevisiae deletion strains, locus YML124C, strain tub3, stronger effect = lower value 0.988 | S. cerevisiae deletion strains, locus YMR058W, strain fet3, stronger effect = lower value 0.993 | S. cerevisiae deletion strains, locus YMR078C, strain ctf18, stronger effect = lower value 0.981 | S. cerevisiae deletion strains, locus YMR125W, strain sto1, stronger effect = lower value 0.963 | S. cerevisiae deletion strains, locus YMR129W, stronger effect = lower value 0.996 | S. cerevisiae deletion strains, locus YMR205C, strain PFK2, stronger effect = lower value 0.992 | S. cerevisiae deletion strains, locus YMR223W, strain ubp8, stronger effect = lower value 0.981 | S. cerevisiae deletion strains, locus YMR231W, strain pep5, stronger effect = lower value 0.975 | S. cerevisiae deletion strains, locus YMR263W, strain SAP30, stronger effect = lower value 0.982 | S. cerevisiae deletion strains, locus YMR307W, strain GAS1, stronger effect = lower value 1.1 | S. cerevisiae deletion strains, locus YNL067W, strain RPL9B, stronger effect = lower value 0.981 | S. cerevisiae deletion strains, locus YNL071W, strain lat1, stronger effect = lower value 0.969 | S. cerevisiae deletion strains, locus YNL153C, strain GIM3, stronger effect = lower value 0.965 | S. cerevisiae deletion strains, locus YNL183C, strain NPR1, stronger effect = lower value 0.933 | S. cerevisiae deletion strains, locus YNL209W, strain ssb2, stronger effect = lower value 0.975 | S. cerevisiae deletion strains, locus YNL233W, strain BNI4, stronger effect = lower value 0.987 | S. cerevisiae deletion strains, locus YNL248C, strain rpa49, stronger effect = lower value 0.931 | S. cerevisiae deletion strains, locus YNL250W, strain rad50, stronger effect = lower value 0.979 | S. cerevisiae deletion strains, locus YNL271C, strain bni1, stronger effect = lower value 0.992 | S. cerevisiae deletion strains, locus YNL298W, strain CLA4, stronger effect = lower value 0.983 | S. cerevisiae deletion strains, locus YNL307C, strain MCK1, stronger effect = lower value 0.979 | S. cerevisiae deletion strains, locus YNL322C, strain KRE1 (second series), stronger effect = lower value 0.955 | S. cerevisiae deletion strains, locus YNL322C, strain KRE1, stronger effect = lower value 0.991 | S. cerevisiae deletion strains, locus YNR049C, strain mso1, stronger effect = lower value 0.979 | S. cerevisiae deletion strains, locus YNR052C, strain pop2, stronger effect = lower value 0.987 | S. cerevisiae deletion strains, locus YOL006C, strain TOP1, stronger effect = lower value 0.965 | S. cerevisiae deletion strains, locus YOL012C, strain htz1 1.08 | S. cerevisiae deletion strains, locus YOL147C, strain pex11, stronger effect = lower value 0.982 | S. cerevisiae deletion strains, locus YOR001W, strain rrp6, stronger effect = lower value 0.998 | S. cerevisiae deletion strains, locus YOR061W, strain CKA2, stronger effect = lower value 0.961 | S. cerevisiae deletion strains, locus YOR069W, strain VPS5, stronger effect = lower value 0.992 | S. cerevisiae deletion strains, locus YOR070C, strain gyp1, stronger effect = lower value 0.984 | S. cerevisiae deletion strains, locus YOR080W, strain dia2, stronger effect = lower value 0.977 | S. cerevisiae deletion strains, locus YOR083W, strain WHI5, stronger effect = lower value 0.989 | S. cerevisiae deletion strains, locus YOR106W, strain vam3, stronger effect = lower value 0.981 | S. cerevisiae deletion strains, locus YOR136W, strain idh2, stronger effect = lower value 0.981 | S. cerevisiae deletion strains, locus YOR144C, strain elg1, stronger effect = lower value 0.982 | S. cerevisiae deletion strains, locus YOR184W, strain ser1, stronger effect = lower value 0.989 | S. cerevisiae deletion strains, locus YOR231W, strain MKK1, stronger effect = lower value 0.97 | S. cerevisiae deletion strains, locus YOR265W, strain rbl2, stronger effect = lower value 0.991 | S. cerevisiae deletion strains, locus YOR270C, strain vph1, stronger effect = lower value 0.95 | S. cerevisiae deletion strains, locus YOR290C, strain snf2, stronger effect = lower value 0.976 | S. cerevisiae deletion strains, locus YOR316C, strain cot1, stronger effect = lower value 0.982 | S. cerevisiae deletion strains, locus YPL051W, strain arl3, stronger effect = lower value 0.981 | S. cerevisiae deletion strains, locus YPL055C, strain LGE1, stronger effect = lower value 0.92 | S. cerevisiae deletion strains, locus YPL078C, strain atp4, stronger effect = lower value 0.988 | S. cerevisiae deletion strains, locus YPL106C, strain sse1, stronger effect = lower value 0.969 | S. cerevisiae deletion strains, locus YPL240C, strain hsp82, stronger effect = lower value 0.997 | S. cerevisiae deletion strains, locus YPL256C, strain CLN2, stronger effect = lower value 0.974 | S. cerevisiae deletion strains, locus YPR119W, strain clb2, stronger effect = lower value 0.982 | S. cerevisiae deletion strains, locus YPR141C, strain kar3, stronger effect = lower value 0.97 | S. cerevisiae deletion strains, locus YPR163C, strain tif3, stronger effect = lower value 0.985 | S. cerevisiae deletion strains, locus YPR167C, strain met16, stronger effect = lower value 0.994 | S. cerevisiae deletion strains, strain wtn01, stronger effect = lower value 0.981 | S. cerevisiae strains, strain wild type, stronger effect = lower value 0.981
